Calls of active or inactive are those of the source. Rule for the calls: active = hit-call score of the fitted dose curve at least 0.9, where 1 is the maximum; inactive = score below 0.9.
Assay: BSK_3C_uPAR: BioMAP Diversity Plus: 3C Assay for Urokinase-type plasminogen activator receptor (uPAR) Biomarker Activity (AID 2282998)
Conditions: BioMAP 3C HUVEC, uPAR biomarker ELISA; actives raise or lower the signal
Protocol: BSK_3C is a cell-based, multiplexed-readout assay that uses umbilical vein endothelium, a human vascular primary cell, with measurements taken at 24 hours after chemical dosing in a 96-well plate.BSK_3CAR is an assay component measured in the BSK_3C assay. It measures uPAR antibody related to regulation of gene expression using ELISA technology.Data from the assay component BSK_3CAR was analyzed into 1 assay endpoint. This assay endpoint, BSK_3CAR, was analyzed with bidirectional fitting relative to DMSO as the negative control and baseline of activity. Using a type of binding reporter, gain or loss-of-signal activity can be used to understand changes in the signaling as they relate to the gene PLAUR. Furthermore, this assay endpoint can be referred to as a primary readout, because this assay has produced multiple assay endpoints where this one serves a signaling function. To generalize the intended target to other relatable targets, this assay endpoint is annotated to the cytokine intended target family, where the subfamily is plasmogen activator.
The levels of cell surface (or secreted, indicated by the prefix "s") biomarker endpoints were measured by ELISA. Overt cytotoxicity to cells in confluent adherent cultures (all systems other than the BT system) was assessed by measuring total protein levels using sulforhodamine B (SRB) staining in parallel cultures at the time of biomarker measurements, indicated as SRB endpoints. For proliferation assays for adherent cell types, individual cell types are cultured at sub-confluence and relative cell numbers quantified by SRB staining at time points optimized for each system (48 h: 3C and CASM3C systems; 72 h: BT and HDF3CGF systems; 96 h: SAg system). SRB was performed by staining cells with 0.1% SRB after fixation with 10% TCA and reading wells at 560 nm.Viability and proliferation of PBMC (T cells) was quantified by Alamar Blue reduction for the SAg and BT systems. For PBMC viability (referred to as PBMC Cytotoxicity within the assay endpoint names), cells were plated (75,000/well in a 96-well plate) and then chemical samples added for 1 h before addition of activators, SEB and TSST-1 (20 ng/mL final concentration each). Cells were incubated for 90 h. Then, Alamar Blue (20 uL/well) (Invitrogen, Cat DAL1100) was added for 6 h, and the plates were read with a fluorescence microplate reader at 546/580 nm (excitation/emission). For PBMC proliferation, cells were plated and activated as above but incubated for only 16 h prior to addition of Alamar Blue. Plates were read after 6 h.
With `Oc1cccc(-c2ccccc2)c1` the AC50 was 20 µM (active). With `Oc1cc(Cl)c(Cl)cc1Cl` the AC50 was 14.7 µM (active). In the case of `Oc1c(Cl)cc(Cl)cc1Cl`, the outcome is reported as “inactive”. With `Cc1cc(Cl)ccc1N` the outcome was “inactive”. For `O=C(Cc1ccccc1)OCCc1ccccc1`, the outcome was “inactive”. In the case of `CC(C)O.CC(C)O.OCCN(CCO)CCO.OCCN(CCO)CCO.[Ti]`, the outcome is reported as “inactive”. With `Oc1c(Br)cc(Br)cc1Br` the AC50 was 30.1 µM (active). In the case of `Clc1cccc(Cl)c1Cl`, the outcome is reported as “inactive”. In the case of `CCCCCCCCCCCCN(C)C`, the outcome is reported as “inactive”. With `c1ccc2sc(SNC3CCCCC3)nc2c1` the outcome was “inactive”. With `CCN(CC)C(=O)C(Cl)=C(C)OP(=O)(OC)OC` the outcome was “inactive”. For `Cc1c([N+](=O)[O-])c(C)c([N+](=O)[O-])c(C(C)(C)C)c1[N+](=O)[O-]`, the AC50 was 20 µM (active). For `CC(C)(C)c1cc([N+](=O)[O-])cc(C(C)(C)C)c1O`, the AC50 was 0.467 µM (active). With `[Cl][Sn]([c]1ccccc1)([c]1ccccc1)[c]1ccccc1` the AC50 was 0.141 µM (active). With `O=S(=O)(C(Cl)(Cl)Cl)C(Cl)(Cl)Cl` the AC50 was 1.24 µM (active). In the case of `N#CCCC(Br)(C#N)CBr` (stereo not given), the AC50 is reported as 5.36 µM (active). For `CCOP(=S)(OCC)OP(=S)(OCC)OCC`, the AC50 was 34 µM (active). With `O=c1oc2ccccc2c(O)c1C(CC(O)c1ccc(-c2ccc(Br)cc2)cc1)c1ccccc1` (stereo not given) the AC50 was 5.92 µM (active). In the case of `OC(Cc1ccccc1Cl)(Cn1[nH]cnc1=S)C1(Cl)CC1` (stereo not given), the AC50 is reported as 20 µM (active). With `CN(C)C(=S)S` the outcome was “inactive”. For `Cc1ccc(OP(=O)(Oc2ccc(C)cc2C)Oc2ccc(C)cc2C)c(C)c1`, the outcome was “inactive”. With `OCCN(CCO)CCO` the outcome was “inactive”. In the case of `OC(Cc1ccccc1Cl)(Cn1cncn1)C1(Cl)CC1` (stereo not given), the AC50 is reported as 16.5 µM (active). With `CC(C)N(C(=O)CCl)c1ccccc1` the AC50 was 20 µM (active). In the case of `Cc1cc(Cl)ccc1OC(C)C(=O)O` (stereo not given), the outcome is reported as “inactive”. For `CC(C)(C)c1ccccc1O`, the outcome was “inactive”. For `CC(C)(COCC1CO1)COCC1CO1` (stereo not given), the outcome was “inactive”. With `C#CCOC(=O)/C=C(C)/C=C/CC(C)CCCC(C)C` (stereo not given) the AC50 was 33.5 µM (active). In the case of `Nc1ccc(N)cc1`, the outcome is reported as “inactive”. In the case of `O=C(N[C@H]1CN2CCC1CC2)c1ccc2c(c1)OCCO2`, the outcome is reported as “inactive”. In the case of `Cc1cc(C)cc(C)c1`, the outcome is reported as “inactive”. With `Oc1ccc(Cc2ccc(O)cc2)cc1` the outcome was “inactive”. For `O=C1C=CC(=O)c2ccccc21`, the AC50 was 1.7 µM (active). In the case of `c1ccc(-c2cccc(-c3ccccc3)c2)cc1`, the AC50 is reported as 20 µM (active). With `CCOP(=O)(OCC)SCCSCC` the outcome was “inactive”. With `Nc1c(Oc2ccccc2)cc(O)c2c1C(=O)c1ccccc1C2=O` the outcome was “inactive”. In the case of `O=C(O)COc1cc(Cl)c(Cl)cc1Cl`, the outcome is reported as “inactive”. With `CCOC(=O)C(SP(=S)(OC)OC)c1ccccc1` (stereo not given) the AC50 was 20 µM (active). In the case of `Cc1ccccc1OP(=O)(Oc1ccccc1)Oc1ccccc1`, the AC50 is reported as 35.3 µM (active). In the case of `CCC(C)(C#N)N=NC(C)(C#N)CC` (stereo not given), the outcome is reported as “inactive”.
